Laboratory results reported in PubChem BioAssay (Tox21).
Unmarked numbers belong to inactive results. Results filed as inconclusive are left out. A call without a number means that no potency is given here. Active and inactive are the calls of the source. Unless noted, calls follow the shape of the dose curve; as a rule, active = well fitted curve in the direction sought with a large enough effect in the repeat runs; inconclusive = weak or mixed curves; inactive = no such curve, though single readings can be large; an effect the other way counts as inactive or inconclusive.

Columns and labels:
[1] = qHTS assay to identify small molecule HDAC inhibitors (AID 1259364);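 also: wild-type HCT-116 cells with endogenous class I/II HDAC activity; top concentration of the series differs between compounds; nearly all actives have a fitted effect of over 45% in size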
How it was run: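 Quantitative high-throughput format: overnight-seeded HCT-116 cells got compounds for 2 hr at 37C; HDAC-Glo I/II reagent added, 30 min RT, luminescence measured.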

[2] = qHTS assay to identify small molecule HDAC inhibitors - cell viability counter screen (AID 1259365); also: series mostly up to about 92 µM; nearly all actives have a fitted effect of over 50% in size
How it was run: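 To flag cytotoxic hits, 1,500 wild-type HCT-116 cells per well, plated the day before, receive test compounds for 2hr at 37 C before CellTiter-Glo reagent and a luminescence read.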

[3] = qHTS assay to identify small molecule agonists of the sonic hedgehog signaling (Shh) pathway - cell viability counter screen (AID 1259366); also: nearly all actives have a fitted effect of over 50% in size
How it was run: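 Fluorescence from CellTiter-Fluor reports live cells in this counter screen. NIH/3T3-derived Gli1-Luc reporter cells receive test compounds for 24hr at 37C; reagent goes in at 23hr.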

[4] = qHTS assay to identify small molecule antagonists of the sonic hedgehog signaling (Shh) pathway - cell viability counter screen (AID 1259367); also: nearly all actives have a fitted effect of over 55% in size
How it was run: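 CellTiter-Fluor signal in conditioned medium-stimulated 3T3 Gli1-Luc cells, 23 hr compound exposure, 37C.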

[5] = qHTS assay to identify small molecule antagonists of the sonic hedgehog signaling (Shh) pathway (AID 1259369; calls by dose curve; also: nearly all actives have a fitted effect of over 45% in size)
How it was run: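 Stable Gli1-Luc reporter NIH/3T3 clone; quantitative HTS in stimulated mode with conditioned medium. Luminescence measured after 24hr compound treatment at 37 C.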

[6] = molecular target: Estrogen receptor beta (Homo sapiens) (UniProt Q92731); experiment: qHTS assay to identify small molecule agonists of the estrogen receptor beta (ER-beta) signaling pathway (AID 1259377; active = well fitted activation curve with a large enough effect in the signal ratio in the repeat runs, not every such curve was filed as active; the % refers to the signal ratio)
Sequence of Estrogen receptor beta (Homo sapiens) (Q92731 whole entry, looked up): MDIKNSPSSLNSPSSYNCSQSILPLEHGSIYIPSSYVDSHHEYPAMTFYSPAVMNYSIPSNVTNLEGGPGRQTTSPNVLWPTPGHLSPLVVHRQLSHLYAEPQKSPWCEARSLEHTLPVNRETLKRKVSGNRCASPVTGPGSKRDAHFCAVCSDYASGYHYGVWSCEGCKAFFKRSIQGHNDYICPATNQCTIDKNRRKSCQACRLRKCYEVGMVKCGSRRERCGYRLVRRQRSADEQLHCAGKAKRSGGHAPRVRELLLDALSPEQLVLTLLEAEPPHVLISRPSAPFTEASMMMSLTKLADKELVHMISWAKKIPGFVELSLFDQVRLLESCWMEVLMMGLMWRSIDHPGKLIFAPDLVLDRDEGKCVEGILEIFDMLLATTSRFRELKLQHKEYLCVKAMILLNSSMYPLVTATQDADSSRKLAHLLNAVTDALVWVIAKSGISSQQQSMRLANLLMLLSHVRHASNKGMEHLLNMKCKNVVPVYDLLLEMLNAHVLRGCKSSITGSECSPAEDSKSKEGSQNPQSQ
How it was run: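 Screening used GripTite ER-beta-UAS-bla cells held in 2% charcoal-stripped FBS medium. After overnight (16 hr) compound incubation at 37C, beta-lactamase activity was detected with a FRET substrate by fluorescence.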

[7] = molecular target: Estrogen receptor beta (Homo sapiens) (UniProt Q92731); experiment: qHTS assay to identify small molecule antagonists of the estrogen receptor beta (ER-beta) signaling pathway (AID 1259378; active = well fitted inhibition curve with a large enough effect in the signal ratio in the repeat runs, not every such curve was filed as active; the % refers to the signal ratio)
How it was run: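 Antagonist mode: compounds added to beta-lactamase reporter HEK293T ER-beta-UAS cells stimulated with E2 (1nM final), 16 hr at 37C. LiveBLAzer B/G FRET substrate, 2 hours room temperature, fluorescence read-out.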

[8] = qHTS assay to identify small molecule agonists of the androgen receptor (AR) signaling pathway in the presence of an antagonist - cell viability counter screen (AID 1259379);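 also: MDA-kb2 human breast cancer cells carrying an MMTV luciferase reporter; series mostly up to about 92 µM; nearly all actives have a fitted effect of over 25% in size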
How it was run: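 Nilutamide-containing (3.0uM final) MDA-kb2 cultures, 3,000 cells/well, were treated with compounds across 15 concentrations. After 16 hr at 37C with no CO2, cell viability was determined by CellTiter-Fluor fluorescence in the luciferase assay wells.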

[9] = qHTS assay to identify small molecule agonists of the estrogen receptor beta (ER-beta) signaling pathway - cell viability counter screen (AID 1259380); also: nearly all actives have a fitted effect of over 30% in size
How it was run: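 Steps: plate ER-beta-UAS-bla HEK293T cells, rest 6 hr; add compounds in DMSO; incubate 16 hr at 37C, 5% CO2; add FRET substrate 2 hr; add CellTiter-Glo, wait 30 min at room temperature; read luminescence.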

[10] = qHTS assay to identify small molecule antagonists of the estrogen receptor beta (ER-beta) signaling pathway - cell viability counter screen (AID 1259382);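 also: HEK293T cells carrying ER-beta-UAS-bla reporter stimulated with estradiol; series mostly up to about 92 µM; nearly all actives have a fitted effect of over 55% in size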
How it was run: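 Viability is scored by CellTiter-Glo luminescence (30 min, room temperature) in ER-beta-UAS-bla HEK293T wells already read for reporter fluorescence. Compound exposure lasts 16 hr at 37C alongside 1nM 17-beta-estradiol in charcoal-stripped serum medium.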

[11] = molecular target: Estrogen receptor (Homo sapiens) (UniProt P03372); experiment: qHTS assay to identify small molecule agonists of the estrogen receptor alpha (ER-alpha) signaling pathway in the presence of an antagonist (AID 1259383; calls by dose curve; also: top concentration of the series differs between compounds; nearly all actives have a fitted effect of over 15% in size)
Sequence of Estrogen receptor (Homo sapiens) (P03372 whole entry, looked up): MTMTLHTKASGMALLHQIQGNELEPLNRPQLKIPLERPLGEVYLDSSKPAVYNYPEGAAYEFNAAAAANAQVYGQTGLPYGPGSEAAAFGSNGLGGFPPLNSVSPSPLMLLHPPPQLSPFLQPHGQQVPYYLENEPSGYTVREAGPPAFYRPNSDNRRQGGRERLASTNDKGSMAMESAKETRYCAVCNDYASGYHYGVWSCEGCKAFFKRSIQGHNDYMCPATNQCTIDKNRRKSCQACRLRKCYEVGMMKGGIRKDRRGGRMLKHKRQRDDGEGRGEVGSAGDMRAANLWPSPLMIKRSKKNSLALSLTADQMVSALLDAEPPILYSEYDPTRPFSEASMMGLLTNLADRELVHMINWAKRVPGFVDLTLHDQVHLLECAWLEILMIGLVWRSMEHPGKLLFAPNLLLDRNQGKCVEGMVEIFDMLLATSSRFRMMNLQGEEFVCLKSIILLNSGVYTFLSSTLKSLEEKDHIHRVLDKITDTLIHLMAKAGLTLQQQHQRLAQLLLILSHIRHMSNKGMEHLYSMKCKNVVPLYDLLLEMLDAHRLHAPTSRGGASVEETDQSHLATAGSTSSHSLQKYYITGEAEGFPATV
How it was run: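 Readout was ERE-driven luciferase luminescence in VM7Luc4E2 cells, which express full-length ER-alpha endogenously. Compounds were tested at 15 concentrations for 22hr alongside 10.0nM ICI-182,780 (final concentration).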

[12] = molecular target: Thyrotropin receptor (Homo sapiens) (UniProt P16473); experiment: qHTS assay to identify small molecule antagonists of the thyroid stimulating hormone receptor (TSHR) signaling pathway (AID 1259385; calls by dose curve; also: nearly all actives have a fitted effect of over 20% in size)
Sequence of Thyrotropin receptor (Homo sapiens) (P16473 whole entry, looked up): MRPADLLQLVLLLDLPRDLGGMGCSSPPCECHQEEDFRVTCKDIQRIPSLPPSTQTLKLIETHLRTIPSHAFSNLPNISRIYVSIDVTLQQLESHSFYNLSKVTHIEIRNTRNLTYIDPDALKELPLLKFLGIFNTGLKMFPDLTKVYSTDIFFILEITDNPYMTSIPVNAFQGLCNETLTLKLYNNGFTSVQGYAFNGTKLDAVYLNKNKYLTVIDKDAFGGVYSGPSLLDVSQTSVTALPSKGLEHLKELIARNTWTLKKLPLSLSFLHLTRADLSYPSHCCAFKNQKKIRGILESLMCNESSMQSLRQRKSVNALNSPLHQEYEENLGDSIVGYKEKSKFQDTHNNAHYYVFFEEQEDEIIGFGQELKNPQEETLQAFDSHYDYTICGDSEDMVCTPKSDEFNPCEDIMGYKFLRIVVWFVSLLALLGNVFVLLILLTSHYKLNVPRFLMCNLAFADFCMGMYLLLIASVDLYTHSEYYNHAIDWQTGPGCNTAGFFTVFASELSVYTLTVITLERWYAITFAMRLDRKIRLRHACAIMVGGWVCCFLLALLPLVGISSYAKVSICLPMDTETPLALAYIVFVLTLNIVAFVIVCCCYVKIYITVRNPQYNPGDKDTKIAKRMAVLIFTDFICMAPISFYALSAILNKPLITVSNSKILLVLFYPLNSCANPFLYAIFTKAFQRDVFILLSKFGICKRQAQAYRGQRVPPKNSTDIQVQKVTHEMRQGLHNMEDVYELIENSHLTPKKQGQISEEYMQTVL
How it was run: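 Antagonist mode: compound-treated TSHR-expressing HEK293 cells were stimulated with 1.5 ng/mL TSH (final) in presence of Ro20-1724 for 30 min at RT. HTRF cAMP detection after 1 h; each compound tested at 15 concentrations, triplicate.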

[13] = qHTS assay to identify small molecule agonists of the estrogen receptor alpha (ER-alpha) signaling pathway in the presence of an antagonist - cell viability counter screen (AID 1259386);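 also: series mostly up to about 92 µM; cells exposed to compounds for 22 h at 37 °C before the viability read; nearly all actives have a fitted effect of over 30% in size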
How it was run: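 In this counter screen, compound effects on VM7Luc4E2 viability were tested in the presence of the antagonist ICI-182,780 at 10.0nM final. Compounds were dosed at 15 concentrations, exposure lasted 22hr, and the CellTiter-Fluor signal was read.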

[14] = molecular target: Progesterone receptor (Homo sapiens) (UniProt P06401); experiment: qHTS assay to identify small molecule agonists of the progesterone receptor (PR) signaling pathway (AID 1346784; calls by dose curve; also: nearly all actives have a fitted effect of over 30% in size; also: potency is read from the fitted curve at half-maximal effect)
Sequence of Progesterone receptor (Homo sapiens) (P06401 whole entry, looked up): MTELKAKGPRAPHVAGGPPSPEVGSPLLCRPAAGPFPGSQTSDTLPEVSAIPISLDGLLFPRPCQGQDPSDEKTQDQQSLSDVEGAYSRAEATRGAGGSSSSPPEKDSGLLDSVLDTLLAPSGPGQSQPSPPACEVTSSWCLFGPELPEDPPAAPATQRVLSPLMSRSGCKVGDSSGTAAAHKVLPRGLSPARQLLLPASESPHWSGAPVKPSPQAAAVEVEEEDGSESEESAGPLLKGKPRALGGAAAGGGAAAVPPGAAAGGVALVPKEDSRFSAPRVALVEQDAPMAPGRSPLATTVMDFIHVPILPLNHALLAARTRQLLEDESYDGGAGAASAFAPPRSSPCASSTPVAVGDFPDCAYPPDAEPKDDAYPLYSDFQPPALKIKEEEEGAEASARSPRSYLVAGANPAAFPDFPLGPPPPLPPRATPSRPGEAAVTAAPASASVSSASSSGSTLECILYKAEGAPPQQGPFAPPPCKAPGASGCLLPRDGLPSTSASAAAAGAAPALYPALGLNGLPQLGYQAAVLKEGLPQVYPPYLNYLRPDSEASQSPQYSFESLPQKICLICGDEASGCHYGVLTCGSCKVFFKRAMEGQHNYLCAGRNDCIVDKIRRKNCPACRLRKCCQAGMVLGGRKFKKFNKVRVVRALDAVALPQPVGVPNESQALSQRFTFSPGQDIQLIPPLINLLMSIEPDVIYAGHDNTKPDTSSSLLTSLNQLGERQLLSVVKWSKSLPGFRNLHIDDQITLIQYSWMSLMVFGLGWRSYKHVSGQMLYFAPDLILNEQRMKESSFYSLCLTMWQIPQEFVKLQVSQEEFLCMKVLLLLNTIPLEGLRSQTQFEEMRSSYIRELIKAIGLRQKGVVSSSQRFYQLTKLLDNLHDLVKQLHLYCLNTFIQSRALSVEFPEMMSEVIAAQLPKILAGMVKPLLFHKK
How it was run: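 Seed PR-UAS-bla HEK 293T cells (2% charcoal-stripped FBS), incubate 6 hr at 37C; add compounds in DMSO, 16 hr at 37C; add LiveBLAzer B/G substrate, 2 hr RT; read fluorescence intensity.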

[15] = molecular target: Progesterone receptor (Homo sapiens) (UniProt P06401); experiment: qHTS assay to identify small molecule antagonists of the progesterone receptor (PR) signaling pathway (AID 1346795; active = well fitted inhibition curve with a large enough effect in the signal ratio in the repeat runs, not every such curve was filed as active; the % refers to the signal ratio)
How it was run: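 Screening used a GripTite HEK293T line with PR-responsive UAS-beta-lactamase. Cells were challenged with compound in the presence of 1 nM R5020 final for 16 hr at 37C; B/G FRET substrate, 2 hr room temperature, fluorescence.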

[16] = qHTS assay to identify small molecule antagonists of the progesterone receptor (PR) signaling pathway - cell viability counter screen (AID 1346798); also: series mostly up to about 92 µM; nearly all actives have a fitted effect of over 50% in size
How it was run: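 Measures cytotoxicity in parallel with the PR antagonist reporter read: HEK293T PR-UAS-bla cells get compound and R5020 for 16 hr, and remaining viable cells are quantified by CellTiter-Glo luminescence.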

[17] = qHTS assay to identify small molecule agonists of the progesterone receptor (PR) signaling pathway - cell viability counter screen (AID 1346799; calls by dose curve; also: nearly all actives have a fitted effect of over 45% in size)
How it was run: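 Using the same plates as the PR reporter screen, HEK293T PR-UAS-bla cells received compounds for 16 hr at 37C and were then lysed with CellTiter-Glo; luminescence was read 30 min later at room temperature.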

[18] = qHTS assay to identify small molecule antagonists of the TGF-beta/Smad signaling pathway - cell viability counter screen (AID 1346824); also: nearly all actives have a fitted effect of over 50% in size
How it was run: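 Cytotoxicity counter-screen run in the same wells as the beta-lactamase Smad reporter read: CellTiter-Glo luminescence after 30 min at room temperature. HEK 293T SBE-bla cells had 5 hr compound exposure at 37 C with TGF-beta1 (0.25 ng/mL stock).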

[19] = qHTS assay to identify small molecule agonists of the sonic hedgehog signaling (Shh) pathway (AID 1259368; calls by dose curve;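 also: NIH/3T3-derived 3T3Gli1-Luc cells carrying a stable Gli1-driven firefly luciferase reporter; series mostly up to about 92 µM; nearly all actives have a fitted effect of over 15% in size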)
How it was run: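 Quantitative high-throughput format using a Gli1-driven firefly luciferase reporter line derived from NIH/3T3 cells. After a 24 hr compound treatment at 37 C and 5% CO2, luminescence reported Gli1 response element activity.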

[20] = qHTS assay to identify small molecule agonists or antagonists of the thyroid stimulating hormone receptor (TSHR) signaling pathway - wild type cell line counter screen (AID 1259384; calls by dose curve)
How it was run: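 Counter screen in untransfected Hek293: compounds (15-point titration, triplicate) plus phosphodiesterase inhibitor Ro20-1724 added after 18 h plating; 30 min RT. Intracellular cAMP via competitive d2/cryptate immunoassay, 1 h incubation.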

Structure (SMILES)	Potency [1]	outcome [2]	Potency [3]	Potency [4]	Potency [5]	Potency [6]	outcome [7]	Potency [8]	outcome [9]	outcome [10]	outcome [11]	outcome [12]	Potency [13]	Potency [14]	Potency [15]	Potency [16]	Potency [17]	outcome [18]	outcome [19]	outcome [20]
CCOC(=O)CC#N	inactive	inactive	inactive	inactive	inactive	inactive	inactive	inactive	inactive	inactive	inactive	inactive	inactive	inactive	inactive	inactive	inactive	inactive	–	–
O=C(CN1CCN(Cc2ccc3c(c2)OCO3)CC1)N1c2ccccc2Sc2ccccc21	inactive	inactive	inactive	inactive	–	–	–	inactive	–	inactive	–	inactive	inactive	–	inactive	–	inactive	inactive	inactive	inactive
CCCCCCCCCCCCCC(=O)OC	inactive	inactive	inactive	inactive	inactive	inactive	inactive	inactive	inactive	–	inactive	inactive	inactive	inactive	inactive	–	inactive	inactive	–	–
Cc1nc2n(c(=O)c1CCN1CCC(C(=O)c3ccc(F)cc3)CC1)CCS2	inactive	inactive	inactive	inactive	–	–	–	inactive	inactive	–	inactive	inactive	–	inactive	inactive	–	inactive	inactive	inactive	inactive
Cc1ncc([N+](=O)[O-])n1CC(O)CCl (centres undefined)	inactive	inactive	inactive	inactive	–	–	–	inactive	inactive	inactive	–	inactive	inactive	inactive	inactive	inactive	inactive	inactive	inactive	inactive
O=S(=O)(O)SSS(=O)(=O)O	inactive	inactive	inactive	inactive	–	inactive	inactive	inactive	inactive	–	–	inactive	inactive	inactive	inactive	inactive	inactive	inactive	inactive	inactive
CCC(CO)CO	inactive	inactive	inactive	inactive	inactive	inactive	inactive	inactive	inactive	–	inactive	–	inactive	inactive	inactive	inactive	inactive	inactive	–	–
NC(Cc1c[nH]c2ccccc12)C(=O)O (centres undefined)	inactive	inactive	inactive	inactive	–	inactive	–	inactive	inactive	inactive	–	inactive	inactive	inactive	inactive	–	inactive	inactive	inactive	inactive
CO[Si](CCCS)(OC)OC	inactive	inactive	inactive	inactive	–	inactive	inactive	–	inactive	inactive	inactive	inactive	inactive	inactive	inactive	–	–	inactive	inactive	inactive
Cc1cccc(Nc2ccncc2S(=O)(=O)NC(=O)NC(C)C)c1	inactive	inactive	inactive	inactive	inactive	inactive	inactive	inactive	inactive	–	inactive	inactive	inactive	inactive	inactive	inactive	inactive	inactive	–	inactive
Cc1cccc(C(=O)O)c1[N+](=O)[O-]	inactive	inactive	inactive	inactive	inactive	inactive	inactive	inactive	inactive	inactive	inactive	inactive	inactive	–	inactive	inactive	inactive	–	–	inactive
C[C@@H]1C[C@H]2[C@@H]3C[C@H](F)C4=CC(=O)C=C[C@]4(C)[C@@]3(F)[C@@H](O)C[C@]2(C)[C@@]1(O)C(=O)CO	inactive	inactive	inactive	inactive	–	inactive	inactive	–	inactive	–	–	inactive	inactive	5.96 µM (active)	–	inactive	inactive	inactive	inactive	inactive
CC(=O)Nc1ncc([N+](=O)[O-])s1	inactive	inactive	inactive	inactive	–	–	–	inactive	inactive	inactive	inactive	inactive	–	–	inactive	inactive	inactive	inactive	inactive	inactive
CC(C)CCCC(C)CC=O (centres undefined)	inactive	inactive	inactive	inactive	inactive	inactive	inactive	inactive	inactive	inactive	inactive	inactive	inactive	inactive	inactive	inactive	inactive	inactive	–	–
O=C(O)C(=O)Nc1cccc(-c2nn[nH]n2)c1	inactive	inactive	inactive	inactive	–	–	–	inactive	inactive	inactive	–	inactive	inactive	inactive	inactive	inactive	inactive	inactive	inactive	–
CC(=O)OC(C)(C)Cc1ccccc1	inactive	inactive	inactive	inactive	–	–	–	inactive	inactive	inactive	–	inactive	inactive	inactive	inactive	inactive	inactive	–	inactive	–
